Screening results deposited in PubChem by The Scripps Research Institute Molecular Screening Center.
Many of the other results were omitted from the sample, so hits are more common in it than they were.
SF1 inhibitor: inhibitors of human SF-1, primary screen, cell-based, CHO-K1, Gal4-SF-1 LBD, luciferase luminescence | Steroidogenic factor 1 (Homo sapiens), Q13285 | CHO-K1 Gal4-SF-1 LBD luciferase reporter | inhibition, % at 10 µM | hit rate 0.55% among 65,000 | AID 525, 2006;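 active means inhibition above the mean inhibition of all tested compounds plus 3 SD, cut at about 48% in these data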;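 further: 0% = SF-1 transfected cells with DMSO and 100% = mock-transfected cells lacking SF-1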
Target sequence (Q13285 whole entry, looked up, the tested form may be a part): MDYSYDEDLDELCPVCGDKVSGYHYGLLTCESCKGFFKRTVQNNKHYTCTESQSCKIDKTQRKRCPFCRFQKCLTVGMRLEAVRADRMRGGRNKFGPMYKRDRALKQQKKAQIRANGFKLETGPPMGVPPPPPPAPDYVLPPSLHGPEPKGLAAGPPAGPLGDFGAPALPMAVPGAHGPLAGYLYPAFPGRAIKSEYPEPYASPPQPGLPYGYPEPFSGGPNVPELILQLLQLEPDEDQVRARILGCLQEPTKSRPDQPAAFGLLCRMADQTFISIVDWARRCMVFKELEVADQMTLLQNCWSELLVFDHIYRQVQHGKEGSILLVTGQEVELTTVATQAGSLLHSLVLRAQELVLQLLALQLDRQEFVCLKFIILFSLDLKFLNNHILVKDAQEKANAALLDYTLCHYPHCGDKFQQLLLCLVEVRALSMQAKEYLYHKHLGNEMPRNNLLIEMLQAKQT
* = called active by the depositor.

SMILES	SF1 inhibitor
Cc1cc(C)nc(-n2nc(C)cc2Nc2ccccc2)n1	19.5
CCCCSC1=C(C#N)C(c2ccccc2C)C(C(=O)OCC)C(=O)N1 (centres undefined)	0.9
CCN(CC)C(=O)Oc1ccccc1NC(C)=O	20.0
CCSc1nnc([C@@H]2CCCN2C(=O)OC(C)(C)C)o1	-1.3
CCN1C(=Nc2ccc(Cl)cc2)SC/C1=C\C(=O)OC	-1.8
Cc1ccc(S(=O)(=O)NCCN=C(CN2CCOCC2)NS(=O)(=O)c2ccc(C)cc2)cc1	10.8
O=C(CSc1nnnn1-c1ccccc1)Nc1nsc(-c2ccc(Cl)cc2)n1	88.0*
Cc1nnc(SCCN2CCOCC2)n1C	-12.6
CC(=O)C1(C)OC(N)=C(C#N)C(c2ccccc2)C1(C#N)C#N (centres undefined)	9.1
COc1cccc(NC(=O)CSc2nnc(-c3cc(C)n(-c4ccccc4)c3C)o2)c1	66.8*
Cn1c(=O)c2c(nc(NC(Cc3ccccc3)C(=O)O)n2Cc2ccccc2)n(C)c1=O (centres undefined)	8.9
O=c1c2ccccc2cnn1-c1nc2ccccc2s1	90.0*
CCOc1ccc2nc(N3CCC(C(=O)Nc4nnc(CC)s4)CC3)sc2c1	-67.1
O=C(Nc1cccc(-c2nc3ccccc3[nH]2)c1)c1ccco1	-27.7
COc1ccc(N(C)S(=O)(=O)c2c(C)[nH]c(=O)[nH]c2=O)cc1	-4.4
CC1(C)CNC(=O)c2sc(N3CCOCC3)nc2C1	-3.7
CC1CN(c2ncnc3c2cnn3-c2ccc(Cl)cc2)CC(C)O1 (centres undefined)	-74.7
CN(c1ccccc1)c1nc2ccsc2c(=O)s1	-50.2
N#CC(C(=O)OC1CCCCC1)c1nc2ccccc2nc1N1CCCCC1 (centres undefined)	-3.2
COc1cccc(NC(=O)C2CCCN(S(=O)(=O)c3cccc4cccnc34)C2)c1 (centres undefined)	4.4
COc1ccc(-c2c(C)n([O-])c3c([n+]2=O)CCC3)cc1OC	-3.6
CCOC(OCC)P(=O)(c1ccccc1)c1ccccc1	-19.8
C=CCNc1ncnc2c1cnn2-c1ccc(Cl)cc1	-49.8
COc1cccc2sc(Nc3nc(-c4ccccn4)cs3)nc12	95.6*
CCOC(=O)c1c(C)[nH]c(C(=O)C(C)OC(=O)c2cccc(OCc3c(C)noc3C)c2)c1C (centres undefined)	80.7*
SMILES	SF1 inhibitor
COc1ccc(-c2noc(C3CCCN(C(=O)CCc4ccccc4)C3)n2)cc1 (centres undefined)	3.7
COc1cc2c(cc1NC(=O)c1ccc3c(c1)OCO3)oc1ccccc12	-53.6
Cc1ccc(S(=O)(=O)NCC(=O)OCN2C(=O)c3ccccc3C2=O)cc1	1.3
CCc1nn(CC(=O)O)c(=O)c2ccccc12	-18.5
CCOC(=O)c1cnn(-c2nc(SC)nc3sc4c(c23)CCC4)c1N	-3.1
Cn1nc(CC(=O)Nc2ccc(N3CCN(C(=O)OC(C)(C)C)CC3)cc2)c2ccccc2c1=O	63.1*
O=C(C1CCCN(S(=O)(=O)c2cnc[nH]2)C1)N1CCN(c2ccc(Cl)cc2)CC1 (centres undefined)	-1.7
COC(=O)c1c(C)[nH]c(C(=O)OCc2ccc(F)cc2)c1C	-59.8
O=C(C1CC1)N1CCN=C1SCc1cccc(F)c1	1.0
CC1CCc2c(sc(NC(=O)c3noc4c3CCCC4)c2C(N)=O)C1 (centres undefined)	-49.9
c1ccc(-c2nc(NCc3ccco3)c3ccccc3n2)nc1	75.6*
CCCCc1cc(O)c(CCCC)c(O)c1	-34.8
COc1cccc(OC)c1NC(=O)Cc1nn(C)c(=O)c2ccccc12	-3.1
CC(=O)c1cccc(S(=O)(=O)N2CCN(c3nc4cc(C)cc(C)c4cc3C#N)CC2)c1	1.3
COc1ccc(N2CCN(CCNC(=O)CCNS(=O)(=O)c3cccs3)CC2)cc1	-9.9
CCOC(=O)c1nnn(-c2nonc2N)c1COc1ccccc1	6.1
NC(=O)C1CCN(CCC(=O)Nc2cccc(Cl)c2)CC1	-0.2
c1ccc2c(-c3nc(-c4ccncc4)no3)cccc2c1	-74.0
CCOCC(=O)Nc1ccc(S(=O)(=O)NCCc2ccccc2)cc1	1.0
CC(=O)c1ccc(N2CCN(C(=O)c3cc4c(=O)n(C)c5ccccc5c4n3C)CC2)cc1	47.6
COc1cc(C(=O)Nc2ccc(N(C)C)cc2)cc(OC)c1OC	-62.3
CC(=O)c1cnc2cc(-c3ccccc3)nn2c1C	-49.8
CN(C)S(=O)(=O)c1ccc(NC(=O)c2ccccn2)cc1	-74.0
Cc1ccc(OCC(=O)Nc2ccc(N3CCOCC3)cc2)cc1	-1.5
CCOC(=O)C1CCCN(c2nc(C)nc3c2oc2ccccc23)C1 (centres undefined)	17.2
SMILES	SF1 inhibitor
COc1ccc(NC(=O)NCCCN2CCN(c3cc(C)ccc3C)CC2)cc1	48.6*
Cc1cc(/C=N/n2cnnc2)c(C)n1-c1ccc(OCc2ccccc2F)cc1	84.5*
COC(=O)CSc1nc(C)cc(Oc2ccccc2)n1	-6.9
Cc1ccc(-c2cn3nc(C)c(C)nc3n2)cc1	79.1*
O=C(NCc1ccco1)C1CCC(CNS(=O)(=O)c2cccc3cccnc23)CC1 (centres undefined)	-6.4
CN(C)c1ccc(NC(=S)c2ccccn2)cc1	86.1*
COc1ccc(CCNc2nnc(Sc3nnnn3-c3ccccc3)s2)cc1OC	68.5*
c1ccc(-n2ncc3c(NCc4ccco4)ncnc32)cc1	-77.4
Cc1cc(Nc2ccccc2)n(-c2ccccc2)n1	6.1
COCCn1c(C)cc(C(=O)COC(=O)C23CC4CC(CC(O)(C4)C2)C3)c1C	-77.2
O=C(COc1ccc(Cl)cc1Cl)Nc1ccccn1	-19.2
COc1ccc(-c2nc(N3CCOCC3)nc3nn4c(C)c(CCC(=O)O)c(C)nc4c23)cc1	3.7
CCN(C(=O)c1ccc(C(C)(C)C)cc1)c1nnc(Cn2nnc3ccccc32)s1	68.6*
Cn1c(SCC(=O)Nc2ccc3c(c2)OCCO3)nnc1-c1ccco1	-16.2
Cc1c(NC(=O)CCCCCN2C(=O)C3C4C=CC(C4)C3C2=O)c(=O)n(-c2ccccc2)n1C (centres undefined)	-10.6
COc1cc2c(cc1NC(=O)CN1C(=O)NC3(CCc4ccccc43)C1=O)oc1ccccc12 (centres undefined)	-2.7
COCCn1c(C)cc(C(=O)CN2C(=O)NC3(CCCCCCC3)C2=O)c1C	-42.6
Cc1ccccc1OC(=O)CCC(=O)OCCCC(F)(F)C(F)(F)F	-3.3
Cc1cccc(-n2ncc3c(N4CC(C)CC(C)C4)ncnc32)c1 (centres undefined)	-50.7
Cc1cc(C(=O)CSc2nc3ccccc3o2)c(C)n1C1CC1	-61.0
O=C(NCc1ccc(F)cc1)C1C2C=CC3(CN(Cc4cccnc4)C(=O)C13)O2 (centres undefined)	-1.2
COc1ccc(CCN2C(=O)c3ccccc3C2(O)c2ncc[nH]2)cc1OC (centres undefined)	-0.7
CC(=O)N=C(N)Sc1nc2ccccc2[nH]1	-98.2
O=C(Nc1ccc2c(c1)OCO2)c1cnn2cccnc12	-70.3
CCOC(=O)N1CCC(NC(=O)c2cccc3c2C(=O)N(CCOC)C3)CC1	3.7
SMILES	SF1 inhibitor
Cc1cc(-n2c(C)cc(C(=O)CSc3ncnc4ccccc34)c2C)no1	70.7*
CCC(NC(=O)Nc1nnc(C(F)(F)F)s1)(C(F)(F)F)C(F)(F)F	93.9*
Cc1cc(C(=O)Nc2sc3c(c2C#N)CCC3)no1	-115.6
c1ccc(-c2noc(-c3ccc4ccccc4c3)n2)cc1	50.4*
CN(C)c1ccc(NC(=O)Nc2cccc(Cl)c2)cc1	-64.2
CC(NC(=O)c1cc2ccccc2o1)c1cccs1 (centres undefined)	-10.6
c1ccc(-c2nc(NCC3CCCO3)c3ccccc3n2)nc1 (centres undefined)	1.0
